Compounds without any hit were thinned out: in the full panel of roughly 83,000, 20% have a hit.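 Compound tested at a single concentration for 48 hours in 96-well plates; a percent growth value below 10 was scored as active.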 Activity calls are given as the source filed them.
Key:
Test in all cases: NCI-60 one-dose screen, 48 h (100 = growth as untreated, 0 = no growth, -100 = all killed)
Conditions in all cases: 10 µM
DU-145 prostate = tested on: DU-145 prostate
K-562 leukemia = tested on: K-562 leukemia
MALME-3M melanoma = tested on: MALME-3M melanoma
MDA-MB-231 breast = tested on: MDA-MB-231 breast
RXF 393 renal = tested on: RXF 393 renal
SF-268 CNS = tested on: SF-268 CNS
SF-295 CNS = tested on: SF-295 CNS
SF-539 CNS = tested on: SF-539 CNS
M14 melanoma = tested on: M14 melanoma
HCT-15 colon = tested on: HCT-15 colon
HT29 colon = tested on: HT29 colon
SNB-75 CNS = tested on: SNB-75 CNS
SNB-19 CNS = tested on: SNB-19 CNS
U251 CNS = tested on: U251 CNS
SK-MEL-5 melanoma = tested on: SK-MEL-5 melanoma
UACC-62 melanoma = tested on: UACC-62 melanoma
LOX IMVI melanoma = tested on: LOX IMVI melanoma
SK-MEL-28 melanoma = tested on: SK-MEL-28 melanoma
PC-3 prostate = tested on: PC-3 prostate
UACC-257 melanoma = tested on: UACC-257 melanoma

Measured: growth

CCOC(=O)c1sc2ncnc(Nc3ccc4c(cnn4C(=O)Nc4ccc(C)c(Cl)c4)c3)c2c1C
inactive: DU-145 prostate 102% | K-562 leukemia 102% | MALME-3M melanoma 91.1% | MDA-MB-231 breast 96.5% | RXF 393 renal 99.3% | SF-268 CNS 103% | SF-295 CNS 102% | SF-539 CNS 104% | M14 melanoma 103% | HCT-15 colon 95.3% | HT29 colon 90% | SNB-75 CNS 110% | SNB-19 CNS 103% | U251 CNS 99.3% | SK-MEL-5 melanoma 102% | UACC-62 melanoma 99.6% | LOX IMVI melanoma 96% | SK-MEL-28 melanoma 111%

CCOC(=O)CSc1nc(-c2cc(OC)ccc2OC)cc(-c2ccc(OC)cc2)c1C#N
inactive: DU-145 prostate 75.2% | K-562 leukemia 106% | MALME-3M melanoma 98.8% | MDA-MB-231 breast 83.9% | RXF 393 renal 70.3% | SF-268 CNS 73.9% | SF-295 CNS 70.3% | SF-539 CNS 64.6% | HCT-15 colon 69.1% | HT29 colon 64.2% | SNB-75 CNS 97.5% | SNB-19 CNS 94.2% | U251 CNS 86.7% | SK-MEL-5 melanoma 80% | UACC-62 melanoma 71% | LOX IMVI melanoma 85.5% | SK-MEL-28 melanoma 84.8%

CCn1c2ccc(O)cc2c2c(C)c3c[n+](C)ccc3c(C)c21
active: MALME-3M melanoma -20.4% | SF-268 CNS -10.1% | SNB-19 CNS -3.45% | U251 CNS 3.41% | SK-MEL-5 melanoma 7.6%
inactive: DU-145 prostate 53.7% | K-562 leukemia 60% | MDA-MB-231 breast 71.7% | RXF 393 renal 57.1% | SF-295 CNS 13.6% | SF-539 CNS 12.1% | M14 melanoma 51.8% | HCT-15 colon 81.2% | HT29 colon 55.8% | SNB-75 CNS 31% | UACC-62 melanoma 16.6% | LOX IMVI melanoma 62.2% | SK-MEL-28 melanoma 31.8%

O=C1/C(=C/c2cccc(F)c2)Cc2ccccc21
inactive: DU-145 prostate 113% | K-562 leukemia 106% | MALME-3M melanoma 106% | MDA-MB-231 breast 112% | RXF 393 renal 99.4% | SF-268 CNS 112% | SF-295 CNS 77.9% | SF-539 CNS 110% | M14 melanoma 98.8% | HCT-15 colon 93.7% | HT29 colon 94.6% | SNB-75 CNS 89.4% | SNB-19 CNS 98.7% | PC-3 prostate 90% | SK-MEL-5 melanoma 99.4% | UACC-62 melanoma 99.2% | LOX IMVI melanoma 96.7% | SK-MEL-28 melanoma 105%

C#CCOc1c(OC)cc(C(=O)/C(C)=C/c2cccc(N=[N+]=[N-])c2)cc1OC
active: RXF 393 renal -8.56% | SF-295 CNS 8.17% | SF-539 CNS -12.5% | M14 melanoma 5.53% | HT29 colon 2.11%
inactive: DU-145 prostate 11.7% | K-562 leukemia 14.4% | MALME-3M melanoma 54.7% | MDA-MB-231 breast 30.5% | SF-268 CNS 42.6% | HCT-15 colon 18.7% | SNB-75 CNS 15.1% | SNB-19 CNS 34.5% | U251 CNS 18.7% | SK-MEL-5 melanoma 35.2% | UACC-62 melanoma 37.7% | LOX IMVI melanoma 30.4% | SK-MEL-28 melanoma 58.8%

O=C1c2c(c3c4ccccc4n(CCCCCCN4CCOCC4)c3c3[nH]c4ccccc4c23)C(=O)N1O
active: K-562 leukemia -32.9% | U251 CNS -23.2% | LOX IMVI melanoma -88.4%
inactive: DU-145 prostate 109% | MALME-3M melanoma 117% | MDA-MB-231 breast 48.5% | RXF 393 renal 90.3% | SF-268 CNS 92.9% | SF-295 CNS 108% | SF-539 CNS 92.4% | M14 melanoma 81.9% | HCT-15 colon 16.5% | HT29 colon 24.3% | SNB-75 CNS 74.9% | SNB-19 CNS 97% | SK-MEL-5 melanoma 23.4% | UACC-62 melanoma 82.7% | SK-MEL-28 melanoma 118%

Nc1ccc(-c2cccs2)cc1NC(=O)c1ccc(CCCC(=O)Nc2ccc(C3CC3N)cc2)cc1 (configuration not stated)
inactive: DU-145 prostate 84.6% | MALME-3M melanoma 75.1% | MDA-MB-231 breast 47.1% | RXF 393 renal 77% | SF-268 CNS 104% | SF-295 CNS 84% | SF-539 CNS 77% | M14 melanoma 70.8% | HCT-15 colon 87.2% | HT29 colon 64.8% | SNB-75 CNS 111% | SNB-19 CNS 90.8% | SK-MEL-5 melanoma 20% | UACC-62 melanoma 45.5% | LOX IMVI melanoma 19% | SK-MEL-28 melanoma 83.1%
active: K-562 leukemia -30.7% | U251 CNS 7.02%

N#Cc1c(-c2ccc(Cl)cc2)cc(-c2cc(O)ccc2O)nc1N
inactive: DU-145 prostate 21.7% | K-562 leukemia 29.1% | MALME-3M melanoma 30.2% | RXF 393 renal 15.7% | SF-268 CNS 31.9% | SF-295 CNS 75.6% | HCT-15 colon 43.8% | HT29 colon 87.3% | SNB-75 CNS 32.8% | SNB-19 CNS 26.5% | SK-MEL-28 melanoma 18.4%
active: MDA-MB-231 breast -5.89% | SF-539 CNS -1.42% | M14 melanoma 2.5% | U251 CNS -26.5% | SK-MEL-5 melanoma -79.9% | UACC-62 melanoma -25.6% | LOX IMVI melanoma -56.2%

Cc1cc(CSc2ccccc2C(=O)N2CC=C(c3ccccc3)CC2)on1
inactive: DU-145 prostate 107% | K-562 leukemia 89.1% | MALME-3M melanoma 95.8% | MDA-MB-231 breast 95.3% | RXF 393 renal 107% | SF-268 CNS 108% | SF-295 CNS 99.6% | SF-539 CNS 92.9% | M14 melanoma 108% | HT29 colon 84.2% | SNB-75 CNS 90.3% | SNB-19 CNS 104% | U251 CNS 98.7% | PC-3 prostate 82.9% | SK-MEL-5 melanoma 97.5% | UACC-62 melanoma 90.4% | LOX IMVI melanoma 92.1% | SK-MEL-28 melanoma 98.1%

CSc1ccc(-c2cc(-c3ccc(NC(=O)CCCN4CCCC4)cc3)nc(-c3ccc(NC(=O)CCCN4CCCC4)cc3)c2)cc1
inactive: DU-145 prostate 104% | MALME-3M melanoma 88.4% | RXF 393 renal 51.1% | SF-268 CNS 48.6% | SF-539 CNS 75.7% | UACC-257 melanoma 95.3% | M14 melanoma 88.4% | HCT-15 colon 88.6% | HT29 colon 21.9% | SNB-75 CNS 45.2% | SNB-19 CNS 49.2% | PC-3 prostate 40.8% | SK-MEL-5 melanoma 91.8% | SK-MEL-28 melanoma 94.7%
active: K-562 leukemia -36.4% | MDA-MB-231 breast -4.05%

O=C1C=C(Nc2cccc(Br)c2)c2ccccc2C1=O
inactive: DU-145 prostate 22.4% | K-562 leukemia 21.4% | MALME-3M melanoma 47.2% | MDA-MB-231 breast 54.6% | RXF 393 renal 31.8% | SF-268 CNS 58% | SF-539 CNS 15% | UACC-257 melanoma 79.4% | M14 melanoma 14.4% | HCT-15 colon 22.7% | HT29 colon 111% | SNB-75 CNS 12% | SNB-19 CNS 43.6% | U251 CNS 31.3% | PC-3 prostate 37.4% | SK-MEL-5 melanoma 15.8% | UACC-62 melanoma 46.8% | LOX IMVI melanoma 37.5% | SK-MEL-28 melanoma 56.7%

COc1cc(C(=O)N2CCN(c3cc4c(cc3F)c(=O)c(C(=O)NO)cn4C3CC3)CC2)cc(OC)c1OC
inactive: DU-145 prostate 104% | K-562 leukemia 103% | MALME-3M melanoma 105% | MDA-MB-231 breast 98.8% | RXF 393 renal 104% | SF-268 CNS 98% | SF-295 CNS 103% | SF-539 CNS 101% | HCT-15 colon 106% | HT29 colon 105% | SNB-75 CNS 96.3% | SNB-19 CNS 100% | U251 CNS 98.1% | PC-3 prostate 93.6% | SK-MEL-5 melanoma 101% | UACC-62 melanoma 95% | LOX IMVI melanoma 94.1% | SK-MEL-28 melanoma 108%

Fc1ccc2[nH]cc(-c3nc(-c4ccsc4)cs3)c2c1
inactive: DU-145 prostate 108% | K-562 leukemia 106% | MALME-3M melanoma 93% | MDA-MB-231 breast 79.5% | RXF 393 renal 100% | SF-268 CNS 99.8% | SF-295 CNS 89.8% | SF-539 CNS 94% | M14 melanoma 93.7% | HT29 colon 100% | SNB-75 CNS 92.2% | SNB-19 CNS 109% | U251 CNS 93.7% | SK-MEL-5 melanoma 89.2% | UACC-62 melanoma 88.5% | LOX IMVI melanoma 86.7% | SK-MEL-28 melanoma 108%

O=S(=O)(NCCCNc1nccc(-c2cn(-c3ccccc3)nc2-c2ccc(Cl)c(O)c2)n1)c1ccccc1
inactive: DU-145 prostate 81.4% | K-562 leukemia 65% | MALME-3M melanoma 125% | MDA-MB-231 breast 71.6% | RXF 393 renal 74.2% | SF-268 CNS 68.5% | SF-295 CNS 63.2% | SF-539 CNS 88.9% | M14 melanoma 60.7% | HCT-15 colon 51.3% | HT29 colon 60.5% | SNB-75 CNS 80.5% | SNB-19 CNS 86.1% | U251 CNS 59.4% | SK-MEL-5 melanoma 46.1% | UACC-62 melanoma 59.1% | LOX IMVI melanoma 63.1% | SK-MEL-28 melanoma 84.5%

O=C1c2ccccc2-c2c1c1cccnc1c(=O)n2C[C@H](O)CO
inactive: DU-145 prostate 80.9% | K-562 leukemia 76.6% | MALME-3M melanoma 66.8% | MDA-MB-231 breast 75.7% | RXF 393 renal 91% | SF-268 CNS 75.3% | SF-295 CNS 50.3% | SF-539 CNS 52% | M14 melanoma 75.4% | HCT-15 colon 62.8% | HT29 colon 57.7% | SNB-75 CNS 63.9% | SNB-19 CNS 59.2% | U251 CNS 46.8% | SK-MEL-5 melanoma 50.9% | UACC-62 melanoma 51% | LOX IMVI melanoma 36.3% | SK-MEL-28 melanoma 87.9%

Nc1nc(-c2cccnc2)nc2c1sc(=S)n2-c1ccccc1
inactive: DU-145 prostate 103% | K-562 leukemia 106% | MALME-3M melanoma 112% | MDA-MB-231 breast 65.2% | RXF 393 renal 100% | SF-268 CNS 96% | SF-295 CNS 111% | SF-539 CNS 103% | M14 melanoma 106% | HCT-15 colon 104% | HT29 colon 94.6% | SNB-75 CNS 94.9% | SNB-19 CNS 95% | U251 CNS 88.2% | SK-MEL-5 melanoma 98.6% | LOX IMVI melanoma 93.7% | SK-MEL-28 melanoma 116%

CN1CCc2c(sc3nc4n(-c5ccc(Cl)cc5)c(=O)[nH]n4c(=O)c23)C1
inactive: DU-145 prostate 103% | K-562 leukemia 107% | MALME-3M melanoma 98.5% | MDA-MB-231 breast 120% | RXF 393 renal 118% | SF-268 CNS 106% | SF-295 CNS 104% | SF-539 CNS 99.8% | M14 melanoma 99.3% | HCT-15 colon 103% | HT29 colon 86.4% | SNB-75 CNS 95.2% | SNB-19 CNS 109% | U251 CNS 98.7% | SK-MEL-5 melanoma 110% | UACC-62 melanoma 111% | LOX IMVI melanoma 92.5% | SK-MEL-28 melanoma 111%

Reference: PubChem BioAssay (NCI)
